Counter-ions that a name gives are not always drawn.
Experiments:
Conditions in all cases: 10 µM; exposure time: 3 h pre-incubation + 3 h imaging
[1] = tested on: Danio rerio larvae (5 dpf); assay: optomotor response to red moving lines, difference vs DMSO (percentage points (treated minus DMSO)); higher = more of the behaviour than the DMSO vehicle control
Procedure, shortened: (§1)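 5-dpf wild-type zebrafish larvae in 96-well ProxiPlates were exposed to library drugs at 10 µM (diluted 1000× from DMSO stocks into egg water). There were 48 larvae per drug, exposed 3 h before and 3 h during imaging at 28.5 °C. Images taken every 6 s covered a 3-h program of rest, moving coloured lines and acoustic pulses, and an ImageJ macro scored movement and upper-half location. Each behaviour score is the treated-group mean minus the DMSO vehicle mean, in percentage points.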

[2] = tested on: Danio rerio larvae (5 dpf); assay: activity during period 15 (no stimuli), difference vs DMSO (percentage points (treated minus DMSO)); higher = more of the behaviour than the DMSO vehicle control
Procedure, shortened: as §1

[3] = tested on: Danio rerio larvae (5 dpf); assay: activity during first hour (no stimuli), difference vs DMSO (percentage points (treated minus DMSO)); higher = more of the behaviour than the DMSO vehicle control
Procedure, shortened: as §1

[4] = tested on: Danio rerio larvae (5 dpf); assay: optomotor response to green moving lines, difference vs DMSO (percentage points (treated minus DMSO)); higher = more of the behaviour than the DMSO vehicle control
Procedure, shortened: as §1

[5] = tested on: Danio rerio larvae (5 dpf); assay: optomotor response to blue moving lines, difference vs DMSO (percentage points (treated minus DMSO)); higher = more of the behaviour than the DMSO vehicle control
Procedure, shortened: as §1

[6] = tested on: Danio rerio larvae (5 dpf); assay: optomotor response to fast red moving lines, difference vs DMSO (percentage points (treated minus DMSO)); higher = more of the behaviour than the DMSO vehicle control
Procedure, shortened: as §1

[7] = tested on: Danio rerio larvae (5 dpf); assay: habituation to 1-s acoustic pulses, difference vs DMSO (percentage points (treated minus DMSO)); higher = more of the behaviour than the DMSO vehicle control
Procedure, shortened: as §1

[8] = tested on: Danio rerio larvae (5 dpf); assay: excitability to 1-s acoustic pulses, difference vs DMSO (percentage points (treated minus DMSO)); higher = more of the behaviour than the DMSO vehicle control
Procedure, shortened: as §1

[9] = tested on: Danio rerio larvae (5 dpf); assay: startle response to 20-s acoustic pulses, difference vs DMSO (percentage points (treated minus DMSO)); higher = more of the behaviour than the DMSO vehicle control
Procedure, shortened: as §1

## COc1ccc(Cl)cc1C(=O)NCCc1ccc(S(=O)(=O)NC(=O)NC2CCCCC2)cc1 [Glibenclamide]
[1]
  optomotor response to red moving lines: 10.2
[2]
  activity during period 15: -4.16
[3]
  activity during first hour: 1.18

## CCc1ccc(CCOc2ccc(CC3SC(=O)NC3=O)cc2)nc1 (centres undefined) [Pioglitazone hydrochloride]
[1]
  optomotor response to red moving lines: -7.97
[3]
  activity during first hour: -5.36
[4]
  optomotor response to green moving lines: -7.6

## C/C(O)=C(\C#N)C(=O)Nc1ccc(C(F)(F)F)cc1 [Teriflunomide]
[3]
  activity during first hour: -8.27
[5]
  optomotor response to blue moving lines: -8.25

## Cc1nc(-c2ccc(OCC(C)C)c(C#N)c2)sc1C(=O)O [Febuxostat]
[1]
  optomotor response to red moving lines: -1.5
[3]
  activity during first hour: -0.179
[4]
  optomotor response to green moving lines: -4.77
[6]
  optomotor response: 8.02

## CC(=O)O[C@]1(C(C)=O)CC[C@H]2[C@@H]3C=C(C)C4=CC(=O)CC[C@]4(C)[C@H]3CC[C@@]21C [Megestrol Acetate]
[1]
  optomotor response to red moving lines: 3.71
[3]
  activity during first hour: -14.3

## COc1ccccc1Oc1c(NS(=O)(=O)c2ccc(C(C)(C)C)cc2)nc(-c2ncccn2)nc1OCCO [Bosentan]
[7]
  habituation to 1-s acoustic pulses: 4.23
[2]
  activity during period 15: -4.44
[3]
  activity during first hour: 1.27
[5]
  optomotor response to blue moving lines: -2.84
[4]
  optomotor response to green moving lines: -5.7

## CCCc1nc2c(C)cc(-c3nc4ccccc4n3C)cc2n1Cc1ccc(-c2ccccc2C(=O)O)cc1 [Telmisartan]
[8]
  excitability to 1-s acoustic pulses: 12.8
[1]
  optomotor response to red moving lines: -8.2
[2]
  activity during period 15: -7.63
[3]
  activity during first hour: -6.28

## Cc1cn([C@H]2C=C[C@@H](CO)O2)c(=O)[nH]c1=O [Stavudine]
[7]
  habituation to 1-s acoustic pulses: -0.918
[1]
  optomotor response to red moving lines: 9.7
[3]
  activity during first hour: -4.71
[5]
  optomotor response to blue moving lines: 10

## Cn1nnc2c(C(N)=O)ncn2c1=O [Temozolomide]
[2]
  activity during period 15: 2.03
[3]
  activity during first hour: 7.11
[5]
  optomotor response to blue moving lines: 3.81
[6]
  optomotor response: -10.8

## CN/C(=N\CCSCc1nc[nH]c1C)NC#N [Cimetidine]
[1]
  optomotor response to red moving lines: 5.88
[3]
  activity during first hour: 3.11
[9]
  startle response to 20-s acoustic pulses: 7.14

## CN1CCN(CCCN2c3ccccc3Sc3ccc(Cl)cc32)CC1 [Prochlorperazine dimaleate]
[1]
  optomotor response to red moving lines: 4.44
[2]
  activity during period 15: 16.6
[3]
  activity during first hour: 10.4
[9]
  startle response to 20-s acoustic pulses: -7.34

## COc1ccccc1OCCNCC(O)COc1cccc2[nH]c3ccccc3c12 (centres undefined) [Carvedilol]
[7]
  habituation to 1-s acoustic pulses: 2.04
[1]
  optomotor response to red moving lines: 1.15
[3]
  activity during first hour: -9.72

## CN(CCOc1ccc(CC2SC(=O)NC2=O)cc1)c1ccccn1 (centres undefined) [Rosiglitazone]
[3]
  activity during first hour: 2.2

## CCOc1nc2cccc(C(=O)O)c2n1Cc1ccc(-c2ccccc2-c2noc(=O)[nH]2)cc1 [Azilsartan]
[1]
  optomotor response to red moving lines: -3.43
[2]
  activity during period 15: 3.86
[3]
  activity during first hour: 3.52
[4]
  optomotor response to green moving lines: -0.791
[9]
  startle response to 20-s acoustic pulses: 3.96

## CCOC(=O)c1ncn2c1CN(C)C(=O)c1cc(F)ccc1-2 [Flumazenil]
[8]
  excitability to 1-s acoustic pulses: 2.56
[1]
  optomotor response to red moving lines: -7.04
[3]
  activity during first hour: 2.88
[4]
  optomotor response to green moving lines: 15

## CC(c1cc2ccccc2s1)N(O)C(N)=O (centres undefined) [Zileuton]
[1]
  optomotor response to red moving lines: -7.52
[3]
  activity during first hour: -0.123
[5]
  optomotor response to blue moving lines: -7.52

## Clc1ccccc1C(c1ccccc1)(c1ccccc1)n1ccnc1 [Clotrimazole]
[8]
  excitability to 1-s acoustic pulses: 14
[2]
  activity during period 15: -30.5
[3]
  activity during first hour: -21.6
[5]
  optomotor response to blue moving lines: 14.5
[4]
  optomotor response to green moving lines: -19.6
[6]
  optomotor response: 17.9

## Nc1nc(F)nc2c1ncn2[C@@H]1O[C@H](CO)[C@@H](O)[C@@H]1O [Fludarabine]
[7]
  habituation to 1-s acoustic pulses: -1.56
[8]
  excitability to 1-s acoustic pulses: 3.42
[2]
  activity during period 15: -6.57
[3]
  activity during first hour: 3.66
[5]
  optomotor response to blue moving lines: -12
[6]
  optomotor response: -4.77

## N#Cc1ccc2[nH]cc(CCCCN3CCN(c4ccc5oc(C(N)=O)cc5c4)CC3)c2c1 [Vilazodone hydrochloride]
[8]
  excitability to 1-s acoustic pulses: 16.8
[1]
  optomotor response to red moving lines: 12.8
[3]
  activity during first hour: -24.1

## Nc1ccn([C@@H]2O[C@H](CO)[C@@H](O)C2(F)F)c(=O)n1 [Gemcitabine hydrochloride]
[7]
  habituation to 1-s acoustic pulses: -2.82
[8]
  excitability to 1-s acoustic pulses: -1.2
[3]
  activity during first hour: -4.38
[5]
  optomotor response to blue moving lines: 3.79
[6]
  optomotor response: 5.64

## Cc1cc2c(s1)Nc1ccccc1N=C2N1CCN(C)CC1 [Olanzapine]
[7]
  habituation to 1-s acoustic pulses: 0.145
[1]
  optomotor response to red moving lines: 4.76
[3]
  activity during first hour: 8.05
[5]
  optomotor response to blue moving lines: 16
[4]
  optomotor response to green moving lines: 8.6
[9]
  startle response to 20-s acoustic pulses: -0.064

## CC(=O)NC[C@H]1CN(c2ccc(N3CCOCC3)c(F)c2)C(=O)O1 [Linezolid]
[8]
  excitability to 1-s acoustic pulses: 7.52
[2]
  activity during period 15: -1.07
[3]
  activity during first hour: 3.81
[5]
  optomotor response to blue moving lines: -4.03

## Cc1nnc(C(C)C)n1C1C[C@H]2CC[C@@H](C1)N2CC[C@H](NC(=O)C1CCC(F)(F)CC1)c1ccccc1 (stereo in doubt) [Maraviroc]
[3]
  activity during first hour: -3.61
[5]
  optomotor response to blue moving lines: -0.85
[4]
  optomotor response to green moving lines: 3.11

## CN1CCC[C@@H]1Cc1c[nH]c2ccc(CCS(=O)(=O)c3ccccc3)cc12 [Eletriptan hydrobromide]
[7]
  habituation to 1-s acoustic pulses: 10.1
[1]
  optomotor response to red moving lines: 4.39
[3]
  activity during first hour: 4.26
[4]
  optomotor response to green moving lines: 6.81
[6]
  optomotor response: -9.58

## CC(=O)Oc1cc2c(s1)CCN(C(C(=O)C1CC1)c1ccccc1F)C2 (centres undefined) [Prasugrel]
[1]
  optomotor response to red moving lines: 5.97
[4]
  optomotor response to green moving lines: -2.39

## COc1ccc([C@@H]2Sc3ccccc3N(CCN(C)C)C(=O)[C@@H]2OC(C)=O)cc1 [Diltiazem hydrochloride]
[1]
  optomotor response to red moving lines: -1.99

## O=C(c1ccc(OCCN2CCCCC2)cc1)c1c(-c2ccc(O)cc2)sc2cc(O)ccc12 [Raloxifene hydrochloride]
[1]
  optomotor response to red moving lines: 3.63
[2]
  activity during period 15: -8.58
[5]
  optomotor response to blue moving lines: -2.86
[4]
  optomotor response to green moving lines: -7.74
